We go through eleven compounds from PubChem BioAssay (NCATS).

Molecules are shown by their SMILES. Some of the results follow. Inconclusive results are not listed. Calls of active or inactive are those of the source. The call rests on the fitted dose curve; in most records, active means well fitted curve in the direction sought with a large enough effect; inconclusive means small, poorly fitted or top-dose-only effect, or another doubt; inactive means no such curve, though single readings can be large; an effect the other way counts as inactive or inconclusive.
Potency means the concentration at half of the fitted maximal effect.

Chain of ATPase family AAA domain-containing protein 5 (Homo sapiens) (Q96QE3 whole entry, looked up, the tested form may be a part): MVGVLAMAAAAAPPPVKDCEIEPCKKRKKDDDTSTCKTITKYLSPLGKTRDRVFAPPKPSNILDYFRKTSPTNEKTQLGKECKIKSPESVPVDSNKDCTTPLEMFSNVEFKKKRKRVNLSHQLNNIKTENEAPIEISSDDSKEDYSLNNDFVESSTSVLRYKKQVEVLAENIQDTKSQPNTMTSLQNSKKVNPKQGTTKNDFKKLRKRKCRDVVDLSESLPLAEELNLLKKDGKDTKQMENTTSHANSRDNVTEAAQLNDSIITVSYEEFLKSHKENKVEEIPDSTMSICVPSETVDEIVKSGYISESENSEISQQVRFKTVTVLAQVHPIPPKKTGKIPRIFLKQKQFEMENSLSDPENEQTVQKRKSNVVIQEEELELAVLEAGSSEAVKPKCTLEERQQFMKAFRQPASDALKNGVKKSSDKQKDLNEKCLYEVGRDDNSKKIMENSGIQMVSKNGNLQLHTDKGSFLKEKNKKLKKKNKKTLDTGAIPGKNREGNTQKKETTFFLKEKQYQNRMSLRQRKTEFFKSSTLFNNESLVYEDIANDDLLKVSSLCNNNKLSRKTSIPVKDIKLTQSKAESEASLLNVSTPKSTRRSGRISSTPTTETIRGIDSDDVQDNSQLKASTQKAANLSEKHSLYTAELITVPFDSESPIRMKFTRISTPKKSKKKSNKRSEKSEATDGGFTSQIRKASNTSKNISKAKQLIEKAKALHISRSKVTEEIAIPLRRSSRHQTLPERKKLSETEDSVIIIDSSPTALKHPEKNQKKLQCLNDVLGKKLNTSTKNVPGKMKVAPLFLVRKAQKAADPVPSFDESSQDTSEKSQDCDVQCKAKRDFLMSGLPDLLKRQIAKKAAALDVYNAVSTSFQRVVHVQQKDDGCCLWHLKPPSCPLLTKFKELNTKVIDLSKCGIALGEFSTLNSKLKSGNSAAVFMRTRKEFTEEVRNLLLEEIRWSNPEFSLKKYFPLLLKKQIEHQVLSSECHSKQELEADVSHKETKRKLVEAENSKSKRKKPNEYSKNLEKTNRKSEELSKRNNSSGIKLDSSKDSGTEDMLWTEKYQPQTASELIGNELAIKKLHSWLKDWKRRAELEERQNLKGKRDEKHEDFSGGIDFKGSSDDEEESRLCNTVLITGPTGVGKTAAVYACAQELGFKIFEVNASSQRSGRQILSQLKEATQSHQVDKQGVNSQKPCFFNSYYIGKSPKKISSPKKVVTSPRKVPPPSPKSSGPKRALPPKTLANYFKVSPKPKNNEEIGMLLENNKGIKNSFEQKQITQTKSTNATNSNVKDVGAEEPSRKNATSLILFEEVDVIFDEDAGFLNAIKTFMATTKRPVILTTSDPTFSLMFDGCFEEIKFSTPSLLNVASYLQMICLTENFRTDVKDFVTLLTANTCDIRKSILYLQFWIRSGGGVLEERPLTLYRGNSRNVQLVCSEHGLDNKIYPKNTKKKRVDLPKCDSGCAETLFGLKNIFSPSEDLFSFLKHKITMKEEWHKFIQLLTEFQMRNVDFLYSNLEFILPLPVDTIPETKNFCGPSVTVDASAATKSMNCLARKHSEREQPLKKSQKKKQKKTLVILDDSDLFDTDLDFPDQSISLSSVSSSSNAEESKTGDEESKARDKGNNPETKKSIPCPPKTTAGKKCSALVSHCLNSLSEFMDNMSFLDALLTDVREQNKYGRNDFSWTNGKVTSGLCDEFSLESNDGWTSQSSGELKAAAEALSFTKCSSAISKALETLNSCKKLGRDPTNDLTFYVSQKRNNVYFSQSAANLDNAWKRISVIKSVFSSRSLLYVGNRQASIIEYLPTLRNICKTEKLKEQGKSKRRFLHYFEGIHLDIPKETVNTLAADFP

The target in the first assay is ATPase family AAA domain-containing protein 5 (Homo sapiens) (UniProt Q96QE3). The assay is described as follows: HTS assay for small molecules that inhibit ELG1-dependent DNA repair in human embryonic kidney (HEK293T) cells expressing luciferase-tagged ELG1: Hit Confirmation (AID 624248). Further: nearly all actives have a fitted effect of over 55% in size. To be noted: HEK293T ELG1-luciferase levels, luminescence, cells co-treated with 5-fluorouridine; series mostly up to 46.1 µM. The method, boiled down:
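Suppression of ELG1-luciferase signal was read by ONE-Glo luminescence in HEK293T reporter cells after 16 h at 37 C co-treatment with compound and 5-fluorouridine as DNA-damaging agent.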
Take `Cc1ccccc1NC(=O)CSc1nc2ccc(Nc3nc(N4CCOCC4)nc(N4CCOCC4)n3)cc2s1`: the Potency was 3.15 µM (active).

In the case of `COc1ccc(NC(=O)c2sc3nc(C)nc(N4CCN(c5ccccn5)CC4)c3c2C)c(OC)c1`, the Potency is 3.97 µM (active).

In the case of `COc1ccc(NC(C)=O)cc1NC(=O)CN1CCN(C2c3ccccc3-c3ccccc32)CC1`, the Potency was 2.81 µM (active).

With `CN(C)c1ccnc2sc3c(=O)n(Cc4ccccc4)cnc3c12`, the Potency was 4.45 µM (active).

As for `Cc1ccc(Nc2nc(N3CCOCC3)nc(N3CCOCC3)n2)cc1Cl`, the Potency was 1.99 µM (active).

For another assay the target is unchanged. The assay is described as follows: qHTS screen for small molecules that inhibit ELG1-dependent DNA repair in human embryonic kidney (HEK293T) cells expressing luciferase-tagged ELG1: Hit Confirmation using MMS Stimulated ELG1 (AID 624249). Further: nearly all actives have a fitted effect of over 60% in size. The conditions noted are these: HEK293T luciferase-tagged ELG1 level; series mostly up to 46.1 µM. The method, boiled down:
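Cells carrying luciferase-tagged ELG1 receive compound and DNA-damaging MMS (final concentration 10 µM) roughly five hours after seeding. Sixteen hours on, Amplight detects luciferase, and activity loss marks blocked ELG1 function.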
Regarding `COc1ccc(CNc2ncnc3ccccc23)cc1`, the Potency was 1.58 µM (active).

Turning to `CC(C)(CNC(=O)c1ccc(Cl)c(S(=O)(=O)N2CCc3ccccc3C2)c1)N1CCOCC1`, the Potency is 1.58 µM (active).

For `COc1ccc(NS(=O)(=O)c2ccc(Oc3c(C#N)cccc3C#N)cc2)cc1`, the Potency is 3.15 µM (active).

Regarding `COc1ccc(NC(=O)C2CCC(CNc3c(N4CCCCC4)c(=O)c3=O)CC2)c(OC)c1` (configuration not stated), the Potency entry was “inactive”.

`O=C(C1CCCN(S(=O)(=O)c2ccccc2)C1)N1CCN(c2ccc(F)cc2)CC1` (configuration not stated): the Potency was 4.45 µM (active).

On to `COc1ccc(S(=O)(=O)Nc2ccc3oc(C)c(C(C)=O)c3c2)cc1`, for which the Potency is 3.97 µM (active).

System in another assay: not listed separately
The assay is described as follows: qHTS screen for small molecules that inhibit ELG1-dependent DNA repair: Hit Confirmation with MMS Viability (AID 624251). Further: nearly all actives have a fitted effect of over 60% in size. The conditions noted are these: Cell viability with MMS; series mostly up to 46.1 µM. A digest of the protocol:
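Viability by CellTiter-Glo 16 h after compound addition to ELG1-luciferase HEK293T cells co-treated with 10 µM final MMS; cells seeded at 2,000/well and dosed roughly 5 h post-plating.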
For orientation: qHTS replaces the single test concentration by a dilution series.
As for `COc1ccc(CNc2ncnc3ccccc23)cc1`, the Potency is 2.23 µM (active).

Turning to `CC(C)(CNC(=O)c1ccc(Cl)c(S(=O)(=O)N2CCc3ccccc3C2)c1)N1CCOCC1`, the Potency is 1.99 µM (active).

Consider `Cc1ccccc1NC(=O)CSc1nc2ccc(Nc3nc(N4CCOCC4)nc(N4CCOCC4)n3)cc2s1`, for which the Potency entry is “inactive”.

For `COc1ccc(NS(=O)(=O)c2ccc(Oc3c(C#N)cccc3C#N)cc2)cc1`, the Potency is 4.45 µM (active).

`COc1ccc(NC(=O)C2CCC(CNc3c(N4CCCCC4)c(=O)c3=O)CC2)c(OC)c1` (configuration not stated): the Potency result is “inactive”.

As to `COc1ccc(NC(=O)c2sc3nc(C)nc(N4CCN(c5ccccn5)CC4)c3c2C)c(OC)c1`, the Potency result is “inactive”.

In the case of `COc1ccc(NC(C)=O)cc1NC(=O)CN1CCN(C2c3ccccc3-c3ccccc32)CC1`, the Potency entry was “inactive”.

For `CN(C)c1ccnc2sc3c(=O)n(Cc4ccccc4)cnc3c12`, the Potency entry was “inactive”.

With `Cc1ccc(Nc2nc(N3CCOCC3)nc(N3CCOCC3)n2)cc1Cl`, the Potency result was “inactive”.

For the compound `O=C(C1CCCN(S(=O)(=O)c2ccccc2)C1)N1CCN(c2ccc(F)cc2)CC1` (configuration not stated), the Potency was 3.97 µM (active).

In the case of `COc1ccc(S(=O)(=O)Nc2ccc3oc(C)c(C(C)=O)c3c2)cc1`, the Potency is 3.97 µM (active).
